The values that follow come from PubChem BioAssay (NCI).

This is part of a sample that, as a whole, favours compounds with a hit. Of some 79,000 tested, about 15% had one in any assay. Active and inactive are the calls of the source. Rule as the data show it: active = growth inhibition above about 70%; inactive = the rest.

A short description of this experiment: NCI Yeast Anticancer Drug Screen. Data for the bub3 strain (AID 167). As to conditions: S. cerevisiae bub3 mutant strain, at 50.0 µM, stronger effect = higher value. As to the method:
Growth inhibition of yeast strains with defined genetic alterations is measured as a screen for potential anti-cancer activity. Selected strains with alterations in DNA damage repair or cell cycle control were exposed to compounds and growth inhibition was measured relative to vehicle treated controls. The strain used in this assay is bub3
For `CC([NH-])C[NH-].CC([NH-])C[NH-].[Cl-].[Cl-].[Co+3].[O-][Cl+3]([O-])([O-])O` (stereo not given), the growth inhibition was 16.9% (inactive).
As to `N#CNC(N)=S`, the growth inhibition was -14.3% (inactive).
The same measure for `Cc1ccc(C)c(NP(=O)(Nc2cc(C)ccc2C)N(CCCl)CCCl)c1`: 9.8% (inactive); for `CC(=O)Oc1cccc(C#N)c1`: 6.65% (inactive); for `O=C(CC(=O)C(F)(F)F)c1ccco1.[Fe]`: 6.55% (inactive).
Regarding `O=c1n(Cc2ccccc2)c2ccccc2n1CC1CS1` (stereo not given), the growth inhibition was 15.8% (inactive).
In the case of `Cn1cnnc1N`, the growth inhibition is 13.2% (inactive).
Turning to `CCC1(C(C)C=C(C)C)C(=O)NC(=O)NC1=O` (stereo not given), the growth inhibition was 10.3% (inactive).
The same measure for `CC(C)C(Br)C(=O)O` (stereo not given): -9.5% (inactive).
Next, `NNC(N)=O`: -13.2% (inactive); `Cc1ccccc1NC(N)=S`: 5.4% (inactive).
Take `O=C(c1ccccc1)c1c(CC(O)c2ccccc2)n(C(=O)c2ccccc2)c2ccccc12` (stereo not given): the growth inhibition is -22.9% (inactive).
Next, `COc1ccc2c(c1)CC(CN1CCC3(CC1)C(=O)N(C)CN3c1ccccc1)O2` (stereo not given): 0.45% (inactive); `CCC[As](=O)(O)CC[As](=O)(O)CCC`: 0.8% (inactive).
The same measure for `Cc1cc(N(CCCl)CCCl)ccc1C1N(Cc2ccc(N(CCCl)CCCl)cc2)CCCN1Cc1ccc(N(CCCl)CCCl)cc1`: -1.35% (inactive).
With `CCOP(=O)(O)OCC`, the growth inhibition was 0.95% (inactive).
Consider `Fc1cccc2cc3cccc[n+]3cc12`, for which the growth inhibition was 15.6% (inactive).
The same measure for `CCOC(=O)C1C2(C(C)=O)C=Nc3c(C#N)cnn3C12C(=O)OCC` (stereo not given): 4.2% (inactive); for `CCC1C(=O)OCC1Cc1cncn1C` (stereo not given): -9.95% (inactive).
In the case of `CS/C([S-])=N/N=C\c1ccccn1.CS/C([S-])=N/N=C\c1ccccn1.[Ni+2]`, the growth inhibition was 2.45% (inactive).
Next, `O=C(OCC1CCCN2CCCCC12)c1ccncc1` (stereo not given): 34.3% (inactive); `COc1ccc(C(C)(C)CC(C)(C)C)cc1`: 6.1% (inactive).
As to `CCOC(=S)S.[Pb]`, the growth inhibition is 26.2% (inactive).
Turning to `CC(N)Cc1c[nH]c2ccccc12` (stereo not given), the growth inhibition is -1.75% (inactive).
`CC(CCOc1ccc2ccc(=O)oc2c1)C1=CC(=O)C(C)(C)O1` (stereo not given): the growth inhibition is -7.25% (inactive).
On to `CCOP(=O)(OCC)/C(C#N)=C/c1cnc[nH]1`, for which the growth inhibition was -20.2% (inactive).
With `Oc1ccccc1C1NCCc2[nH]cnc21` (stereo not given), the growth inhibition was 4.15% (inactive).
Turning to `COc1cc(C=O)cc(OC)c1OC`, the growth inhibition is -7.1% (inactive).
The same measure for `CCN(CC)[P+](C1=C(Cl)C(=O)C(Cl)=C(Cl)C1=O)(N(CC)CC)N(CC)CC`: 8.45% (inactive); for `C[C@H](CCC1SC1(C)C)C1CCC2(C)C3=C(CC[C@]12C)[C@@]1(C)CC[C@H](O)C(C)(C)C1CC3` (stereo not given in full): -5.2% (inactive); for `CC(=O)c1ccc(Br)cc1`: 5.75% (inactive).
As for `CN(CCC(=O)O)C1=Nc2ccc(Cl)cc2C(c2ccccc2)=[N+]([O-])C1`, the growth inhibition is 16.2% (inactive).
Consider `[C-]#[O+].[C-]#[O+].[C-]#[O+].[C-]#[O+].[Cr].c1ccc([PH+](CC[PH+](c2ccccc2)c2ccccc2)c2ccccc2)cc1`, for which the growth inhibition is 0.35% (inactive).
For `CC[As](=O)(O)c1ccc(OC)c(I)c1`, the growth inhibition is 4.35% (inactive).
With `Cc1nc2ccccc2c(=O)n1-c1ccccc1`, the growth inhibition was 10.9% (inactive).
On to `Cc1cc(C(C)(C)C)ccc1O`, for which the growth inhibition was 28.2% (inactive).
Next, `O=c1cc(N2CCNCC2)nc2ccccn12`: 6.95% (inactive); `CCCOC(=O)C(C)(C)C(OP(OCCC)OCCC)=C(C)C`: 1.4% (inactive); `O=NN(Cc1ccccc1)Cc1ccccc1`: 8.6% (inactive).
In the case of `CCCC(NC(=O)CCl)C(=O)O` (stereo not given), the growth inhibition is 0.65% (inactive).
